Test results taken from paper PMC9911399, “Two distinct binding modes provide the RNA-binding protein RbFox with extraordinary sequence specificity”.
Substitutions are numbered along the chain they refer to; changes in the protein carry UniProt numbers. The full ranking holds about 16,000 sequences; the median of “ka relative to ugcaugu” is about 0.096, and the highest 2% start at about 0.35. Many of the other results were omitted from the sample, so the highest values are more common in it than they were.

T1: RBFOX1 RRM RbFoxmut (Fox-RRM*) (Homo sapiens, UniProt Q9NWB1 109-208, R118D;E147R;N151S;E152T)
T1 sequence: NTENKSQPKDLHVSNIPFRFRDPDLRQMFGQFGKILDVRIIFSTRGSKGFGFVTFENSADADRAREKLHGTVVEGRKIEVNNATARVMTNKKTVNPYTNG

B1: CCGGUCA (DNA:RNA)
RNA: GGGAGACCGGAAUUCAGAUUGUCCCCGGUCAUUAAAUCCCGUCGUAGCCACCA
DNA 1: CAATCTGAATTCCGGTCTCCC
DNA 2: TGGTGGCTACGACGGGATT
B2: UGCGACA (DNA:RNA)
RNA: B1 RNA with C25U, C26G, G27C, U29A
DNA 1: CAATCTGAATTCCGGTCTCCC
DNA 2: TGGTGGCTACGACGGGATT
B3: UGGGCUG (DNA:RNA)
RNA: B1 RNA with C25U, C26G, U29C, C30U, A31G
DNA 1: CAATCTGAATTCCGGTCTCCC
DNA 2: TGGTGGCTACGACGGGATT
B4: CUGGCUG (DNA:RNA)
RNA: B1 RNA with C26U, U29C, C30U, A31G
DNA 1: CAATCTGAATTCCGGTCTCCC
DNA 2: TGGTGGCTACGACGGGATT
B5: UGGCUGU (DNA:RNA)
RNA: B1 RNA with C25U, C26G, G28C, C30G, A31U
DNA 1: CAATCTGAATTCCGGTCTCCC
DNA 2: TGGTGGCTACGACGGGATT
B6: UGGGCUC (DNA:RNA)
RNA: B1 RNA with C25U, C26G, U29C, C30U, A31C
DNA 1: CAATCTGAATTCCGGTCTCCC
DNA 2: TGGTGGCTACGACGGGATT
B7: UGGGGGC (DNA:RNA)
RNA: B1 RNA with C25U, C26G, U29G, C30G, A31C
DNA 1: CAATCTGAATTCCGGTCTCCC
DNA 2: TGGTGGCTACGACGGGATT
B8: CUGUGGC (DNA:RNA)
RNA: B1 RNA with C26U, G28U, U29G, C30G, A31C
DNA 1: CAATCTGAATTCCGGTCTCCC
DNA 2: TGGTGGCTACGACGGGATT
B9: GGUGCCG (DNA:RNA)
RNA: B1 RNA with C25G, C26G, G27U, U29C, A31G
DNA 1: CAATCTGAATTCCGGTCTCCC
DNA 2: TGGTGGCTACGACGGGATT
B10: CCCAUAA (DNA:RNA)
RNA: B1 RNA with G27C, G28A, C30A
DNA 1: CAATCTGAATTCCGGTCTCCC
DNA 2: TGGTGGCTACGACGGGATT
B11: CGUUUAU (DNA:RNA)
RNA: B1 RNA with C26G, G27U, G28U, C30A, A31U
DNA 1: CAATCTGAATTCCGGTCTCCC
DNA 2: TGGTGGCTACGACGGGATT
B12: GCAUGUG (DNA:RNA)
RNA: B1 RNA with C25G, G27A, G28U, U29G, C30U, A31G
DNA 1: CAATCTGAATTCCGGTCTCCC
DNA 2: TGGTGGCTACGACGGGATT
B13: GCAUAUG (DNA:RNA)
RNA: B1 RNA with C25G, G27A, G28U, U29A, C30U, A31G
DNA 1: CAATCTGAATTCCGGTCTCCC
DNA 2: TGGTGGCTACGACGGGATT
B14: GCGCAUG (DNA:RNA)
RNA: B1 RNA with C25G, G28C, U29A, C30U, A31G
DNA 1: CAATCTGAATTCCGGTCTCCC
DNA 2: TGGTGGCTACGACGGGATT
B15: GCGCGCA (DNA:RNA)
RNA: B1 RNA with C25G, G28C, U29G
DNA 1: CAATCTGAATTCCGGTCTCCC
DNA 2: TGGTGGCTACGACGGGATT
B16: GCAGAUG (DNA:RNA)
RNA: B1 RNA with C25G, G27A, U29A, C30U, A31G
DNA 1: CAATCTGAATTCCGGTCTCCC
DNA 2: TGGTGGCTACGACGGGATT
B17: GCGCAUA (DNA:RNA)
RNA: B1 RNA with C25G, G28C, U29A, C30U
DNA 1: CAATCTGAATTCCGGTCTCCC
DNA 2: TGGTGGCTACGACGGGATT
B18: GCAUGUC (DNA:RNA)
RNA: B1 RNA with C25G, G27A, G28U, U29G, C30U, A31C
DNA 1: CAATCTGAATTCCGGTCTCCC
DNA 2: TGGTGGCTACGACGGGATT
B19: GUCCGUC (DNA:RNA)
RNA: GGGAGACCGGAAUUCAGAUUGUCCGUCCGUCUUAAAUCCCGUCGUAGCCACCA
DNA 1: CAATCTGAATTCCGGTCTCCC
DNA 2: TGGTGGCTACGACGGGATT
B20: GCACAUG (DNA:RNA)
RNA: B19 RNA with U26C, C27A, G29A, C31G
DNA 1: CAATCTGAATTCCGGTCTCCC
DNA 2: TGGTGGCTACGACGGGATT
B21: GGCUGGU (DNA:RNA)
RNA: B19 RNA with U26G, C28U, U30G, C31U
DNA 1: CAATCTGAATTCCGGTCTCCC
DNA 2: TGGTGGCTACGACGGGATT
B22: GAAGAAG (DNA:RNA)
RNA: B1 RNA with C25G, C26A, G27A, U29A, C30A, A31G
DNA 1: CAATCTGAATTCCGGTCTCCC
DNA 2: TGGTGGCTACGACGGGATT
B23: CACGUCA (DNA:RNA)
RNA: B1 RNA with C26A, G27C
DNA 1: CAATCTGAATTCCGGTCTCCC
DNA 2: TGGTGGCTACGACGGGATT
B24: CCUUCGA (DNA:RNA)
RNA: B1 RNA with G27U, G28U, U29C, C30G
DNA 1: CAATCTGAATTCCGGTCTCCC
DNA 2: TGGTGGCTACGACGGGATT
B25: GUGCUCC (DNA:RNA)
RNA: B19 RNA with C27G, G29U, U30C
DNA 1: CAATCTGAATTCCGGTCTCCC
DNA 2: TGGTGGCTACGACGGGATT
B26: UGGGGGG (DNA:RNA)
RNA: B1 RNA with C25U, C26G, U29G, C30G, A31G
DNA 1: CAATCTGAATTCCGGTCTCCC
DNA 2: TGGTGGCTACGACGGGATT
B27: UGGUGUG (DNA:RNA)
RNA: B19 RNA with G25U, U26G, C27G, C28U, C31G
DNA 1: CAATCTGAATTCCGGTCTCCC
DNA 2: TGGTGGCTACGACGGGATT
B28: UGGUCCG (DNA:RNA)
RNA: B1 RNA with C25U, C26G, G28U, U29C, A31G
DNA 1: CAATCTGAATTCCGGTCTCCC
DNA 2: TGGTGGCTACGACGGGATT
B29: UGUUGGG (DNA:RNA)
RNA: B19 RNA with G25U, U26G, C27U, C28U, U30G, C31G
DNA 1: CAATCTGAATTCCGGTCTCCC
DNA 2: TGGTGGCTACGACGGGATT
B30: UGGGUGU (DNA:RNA)
RNA: B1 RNA with C25U, C26G, C30G, A31U
DNA 1: CAATCTGAATTCCGGTCTCCC
DNA 2: TGGTGGCTACGACGGGATT
B31: CCUGGUG (DNA:RNA)
RNA: B1 RNA with G27U, U29G, C30U, A31G
DNA 1: CAATCTGAATTCCGGTCTCCC
DNA 2: TGGTGGCTACGACGGGATT
B32: UGGGUCC (DNA:RNA)
RNA: B1 RNA with C25U, C26G, A31C
DNA 1: CAATCTGAATTCCGGTCTCCC
DNA 2: TGGTGGCTACGACGGGATT
B33: UGGGUUG (DNA:RNA)
RNA: B1 RNA with C25U, C26G, C30U, A31G
DNA 1: CAATCTGAATTCCGGTCTCCC
DNA 2: TGGTGGCTACGACGGGATT
B34: UGGGGUG (DNA:RNA)
RNA: B1 RNA with C25U, C26G, U29G, C30U, A31G
DNA 1: CAATCTGAATTCCGGTCTCCC
DNA 2: TGGTGGCTACGACGGGATT
B35: CUGGGUG (DNA:RNA)
RNA: B1 RNA with C26U, U29G, C30U, A31G
DNA 1: CAATCTGAATTCCGGTCTCCC
DNA 2: TGGTGGCTACGACGGGATT
B36: UGUGGUG (DNA:RNA)
RNA: B19 RNA with G25U, U26G, C27U, C28G, C31G
DNA 1: CAATCTGAATTCCGGTCTCCC
DNA 2: TGGTGGCTACGACGGGATT
B37: UGGGUCG (DNA:RNA)
RNA: B1 RNA with C25U, C26G, A31G
DNA 1: CAATCTGAATTCCGGTCTCCC
DNA 2: TGGTGGCTACGACGGGATT

What follows are binders tested against T1, RBFOX1 RRM RbFoxmut (Fox-RRM*) (assay: EMSA; HiTS-Eq, 1 nM pool, 10 min; buffer printed only for the single-RNA assays: 10 mM Tris pH 7.5, 150 mM NaCl, 3.4 mM EDTA, 0.001% NP-40, 30 C). Settings: tags: His6 N-terminal (pET28a); label: 5' 32P.
Procedure, shortened: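 Purified RbFox RRM, wild type or mutant, was incubated for 10 min in 50 µL with 1 nM of a 5′-radiolabelled RNA pool carrying 7 randomized nucleotides, whose flanks were annealed to DNA oligonucleotides, over a series of increasing protein concentrations. Unbound RNA was resolved on 8% native PAGE, cut out, reverse-transcribed, barcoded by PCR and sequenced on an Illumina HiSeq 2500. Relative association constants were derived from changes in read counts for each RNA species versus the control reaction and normalised to the cognate motif.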

Binder | binding signal
B1 | 0.0703 KA relative to UGCAUGU
B2 | 0.0626 KA relative to UGCAUGU
B3 | 0.462 KA relative to UGCAUGU
B4 | 0.431 KA relative to UGCAUGU
B5 | 0.299 KA relative to UGCAUGU
B6 | 0.115 KA relative to UGCAUGU
B7 | 0.0983 KA relative to UGCAUGU
B8 | 0.102 KA relative to UGCAUGU
B9 | 0.128 KA relative to UGCAUGU
B10 | 0.0954 KA relative to UGCAUGU
B11 | 0.147 KA relative to UGCAUGU
B12 | 0.954 KA relative to UGCAUGU
B13 | 0.197 KA relative to UGCAUGU
B14 | 1.33 KA relative to UGCAUGU
B15 | 0.13 KA relative to UGCAUGU
B16 | 0.142 KA relative to UGCAUGU
B17 | 0.152 KA relative to UGCAUGU
B18 | 0.492 KA relative to UGCAUGU
B19 | 0.0864 KA relative to UGCAUGU

Binder | binding signal
B20 | 0.128 KA relative to UGCAUGU
B21 | 0.14 KA relative to UGCAUGU
B22 | 0.0975 KA relative to UGCAUGU
B23 | 0.124 KA relative to UGCAUGU
B24 | 0.0928 KA relative to UGCAUGU
B25 | 0.0573 KA relative to UGCAUGU
B26 | 0.0903 KA relative to UGCAUGU
B27 | 0.498 KA relative to UGCAUGU
B28 | 0.265 KA relative to UGCAUGU
B29 | 0.0997 KA relative to UGCAUGU
B30 | 0.305 KA relative to UGCAUGU
B31 | 0.109 KA relative to UGCAUGU
B32 | 0.149 KA relative to UGCAUGU
B33 | 0.947 KA relative to UGCAUGU
B34 | 0.38 KA relative to UGCAUGU
B35 | 0.347 KA relative to UGCAUGU
B36 | 0.273 KA relative to UGCAUGU
B37 | 0.375 KA relative to UGCAUGU
